Among the data in PubChem BioAssay AID1918969 (ICCB-Longwood Screening Facility, Harvard Medical School, 2023) are inhibition values, retold here.

Hit rate of the full screen: of about 190,000 compounds, about 280 (0.15%) were called active. Many of the other results were omitted from the sample, so actives are more common in it than they were. Unmarked numbers belong to inactive results. No stated cut-off is given here; in the data, active means inhibition above about 27% (passing the limit was not always enough); inactive means the rest.

As a reminder, the inhibition is the relative decrease from the control value, in per cent.

In the experiment the test system is HCMV UL50-UL53 nuclear egress complex (human cytomegalovirus). The experiment in a line: inhibitors of HCMV UL50-UL53 interaction, biochemical, HTRF (AID 1918969). The note with it: normalized percent inhibition, stronger effect = higher value, concentration not given here. For orientation: TR-FRET usually uses a lanthanide donor and a delayed reading to cut background.
For the compound `CCCC1O[C@@H]2CC3C4CCC5=CC(=O)C=CC5(C)C4[C@@H](O)CC3(C)[C@]2(C(=O)CO)O1` (stereo partly drawn), the inhibition was -70.7%.
For `COC(=O)c1sccc1NC(=O)Cn1c(=O)nc(-c2ccccc2F)c2cc(Cl)ccc21` the value was -19.3%.
For `CC1=NOC(=O)C1C(c1cccc(Br)c1)c1c(C)[nH]n(-c2ccccc2)c1=O` (stereo not drawn), the inhibition was 59.5% (active).
For `Cc1ccc(NC(=O)Cn2cnc3ccc(S(=O)(=O)N4CCC(C)CC4)cc3c2=O)cc1F`, the inhibition is -4.6%.
Turning to `Cc1ccc(N2C(=O)/C(=C/c3ccc(OCC(=O)O)c(Br)c3)C(=O)NC2=S)cc1`, the inhibition is -28.5%.
Take `CCOC(=O)/C(C#N)=C/Nc1ccccc1`: the inhibition is -4.4%.
As to `CCn1c(=O)c(=O)n(CC)c2cc(N3CCCCC3)c(NC(=O)c3ccc(Cl)cc3)cc21`, the inhibition was 62.9% (active).
As to `O=C(Nc1ccc2sccc2c1)C1CC1`, the inhibition is -0.1%.
For `O=C(NCc1cc2ccccc2s1)c1ccc(N2CCOCC2)nc1`, the inhibition was -4.6%.
Regarding `Cc1cc(C)c2[nH]c(=O)c(CN(C(=O)Nc3ccccc3F)C3CC3)cc2c1`, the inhibition is -21%.
On to `CC1(C)CC(=O)C2=C(C1)N(Cc1ccco1)C(=O)C2(NC(=O)c1cccs1)C(F)(F)F` (stereo not drawn), for which the inhibition was -5.4%.
For `COC(=O)c1sccc1NC(=O)c1cc(=O)n2c(nc3cc(C)c(C)cc32)s1` the value was -30.2%.
With `CCOC(C(=O)c1ccccc1)c1ccccc1` (stereo not drawn), the inhibition is 1.5%.
For `CC1=Nc2c(ccc3cccnc23)C1(C)C`, the inhibition is -24.6%.
Consider `COc1cc(C=C2C(=O)NC(=O)NC2=O)ccc1OCCOc1ccc([N+](=O)[O-])cc1`, for which the inhibition is 1.5%.
Next, `Nc1nc(N)nc(SCC(=O)N2CCCC2)n1`: -9.6%; `O=C(Oc1ccccc1)c1cccc(C(=O)Oc2ccccc2)c1F`: -13.9%; `COc1ccc(-c2cc(C3CC3)nc3sc(C(N)=O)c(N)c23)cc1`: -38.3%.
For `Cc1ccc(S(=O)(=O)N(C)CC(=O)OCc2nc3ccccc3s2)cc1`, the inhibition is -25.9%.
As to `Cc1ccc(S(=O)(=O)N/N=C2/CSCC2NC(=O)c2ccccc2)cc1` (stereo not drawn), the inhibition was -22.7%.
`N#CC(=C=[N-])c1nc2ccccc2nc1-[n+]1cccc(NC(=O)c2ccc(Br)o2)c1`: the inhibition was -17.4%.
On to `Cc1cc(C)cc(NC2=NS(=O)(=O)c3ccccc32)c1`, for which the inhibition is 7.9%.
Consider `C=CCn1c(=O)c(C(=O)NCc2ccc3c(c2)OCO3)c(O)c2ccccc21`, for which the inhibition was -23.4%.
With `CCc1nn(CC(=O)NCC2CCCO2)c(=O)c2cc3ccccc3n12` (stereo not drawn), the inhibition was -52.3%.
Turning to `CC(=O)Nc1ccc(N2C(=O)c3cc(C)nn3CC2(C)C(=O)NCc2ccc(Cl)cc2)cc1` (stereo not drawn), the inhibition was -1.4%.
`CCN(CC)S(=O)(=O)c1ccc2c(c1)nc(CCC(=O)OCC#N)n2C`: the inhibition is -6%.
With `O=C(NC1CCCC1)c1ccc(N2CCOc3ccccc32)s1`, the inhibition is 42.2% (active).
With `CCOC(=O)c1noc2ncnc(N(CC)c3ccccc3)c12`, the inhibition is -26.1%.
